Most compounds without a hit are left out; they make up all but 10% or so of the library.
Pf growth 48h = inhibits P. falciparum growth in the first generation, 48 h; P. falciparum luciferase growth in erythrocytes, 48 h; Potency, µM (top dose mostly 28.7 µM), hits mostly inhibitors; actives 5.9% (n = 310,000); AID 504832
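Read-out is firefly luciferase luminescence from an integrated reporter in P. falciparum, so falling signal marks reduced parasite growth. Infected erythrocytes were at 2% hematocrit and 0.1% parasitemia (final) in Albumax-supplemented RPMI 1640.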
Pf growth 96h = P. falciparum growth inhibition at 96 hours; Potency, µM (series often up to 28.7 µM), hits mostly inhibitors; P. falciparum luciferase reporter growth, 96 h; actives 6.9% (n = 320,000); AID 504834
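Readout is luminescence from an integrated firefly luciferase in P. falciparum. Red cells, 2% hematocrit and 0.05% parasitemia final, were cultured with compound through two parasite generations (96 hours) at 37 C, 5% CO2.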
NS1 function inh = blocks influenza NS1 protein function; actives 0.4% (n = 270,000); AID 2326; Potency, µM (highest dose often 46.1 µM); calls by dose curve; note: actives are rising curves; nearly all actives have a fitted effect of over 50% in size
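OD600 was taken as the measure of yeast growth restored by compound in an NS1-expressing S. cerevisiae strain. Cells had been washed out of glucose medium and diluted 1:100 into galactose -URA medium, pH 6.0.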
SARS PLpro yeast = blocks SARS-CoV papain-like protease in a yeast assay; AID 485353; Potency, µM (series often up to 32.9 µM), usual class: activators; actives 0.19% (n = 330,000); S. cerevisiae expressing SARS-CoV PLpro, growth rescue; calls by dose curve; note: nearly all actives have a fitted effect of over 55% in size
Numbers stand for hits; i = inactive; ? = inconclusive; nt = no result given; [ ] = remark or other dose. Unless noted, calls come from the whole dose curve; as a rule, active = well fitted inhibition curve with a large enough effect; inconclusive = small, poorly fitted or top-dose-only effect, or another doubt; inactive = no such curve, though single readings can be large or run the other way.

SMILES	Pf growth 48h	Pf growth 96h	NS1 function inh	SARS PLpro yeast
CC(=O)OC[C@H]1O[C@@](COC(C)=O)(O[C@H]2O[C@H](COC(C)=O)[C@@H](OC(C)=O)[C@H](OC(C)=O)[C@H]2OC(C)=O)[C@@H](OC(C)=O)[C@@H]1OC(C)=O	i	i	nt	nt
CCOC(=O)C(=NCC1CCCO1)NNc1cc(Cl)ccc1Cl (configuration not stated)	?	10µM	i	i
CC(C)CC(C(=O)NC(C)(C)C)N(Cc1ccccc1Cl)C(=O)c1snc(C(N)=O)c1N (configuration not stated)	?	?	?	i
CN(c1ccccc1)S(=O)(=O)c1cccc(NC(=O)COc2cccc([N+](=O)[O-])c2)c1	13.1µM	i	nt	i
CN(C)c1ccc(-[n+]2c(-c3ccccc3)cc(-c3ccccc3)cc2-c2ccccc2)cc1	?	?	i	i
Cc1ccc(Cn2ncc3c(N4CCN(CCc5ccccc5)CC4)ncnc32)cc1	6.6µM	?	i	i
O=C(Nc1cc(Oc2ccc(Cl)cc2)cc([N+](=O)[O-])c1)c1ccco1	?	i	i	i
CCOc1ccc(CCNC(=O)c2ccc(Cl)c(S(=O)(=O)N3CCOCC3)c2)cc1OCC	11.7µM	?	nt	i
CCC(=O)N1CCN(c2ccc(NC(=O)c3cccs3)cc2)CC1	i	13µM	i	i
COc1ccc(OC)c(NC(=O)CC2SC(=Nc3ccccc3)N(CCc3ccccn3)C2=O)c1 (configuration not stated)	14.7µM	4.65µM	i	i
CCOC(=S)SCC(=O)O	nt	nt	i	nt
CCOC(=O)c1c(NC(=O)COC(=O)CCOc2ccccc2C)sc(C(=O)NC)c1C	i	i	nt	i
COc1cc(NC(=O)c2ccc([N+](=O)[O-])o2)ccc1NC(=O)c1cccs1	?	i	nt	i
CC(=O)Nc1ccc(S(=O)(=O)NCC(=O)NCCCc2ccccc2)cc1	?	?	i	i
CCOC(=O)C1(CCOc2ccccc2)CCN(Cc2ccc(NC(C)=O)cc2)CC1	13.1µM	i	i	i
CCOc1ccc(N2CC(C(=O)Nc3ccc(S(=O)(=O)Nc4nccs4)cc3)CC2=O)cc1 (configuration not stated)	i	i	i	i
Cc1ccccc1NC(=S)N1CCN(Cc2ccccc2)CC1	i	1.2µM	i	i
CCOc1cccc(/C=C/c2ccc3cccc(O)c3n2)c1O	i[0.00184 µM]	8.3µM	i	i
CN1CCN(NC(=O)c2ccc(Cl)s2)CC1	i	i	nt	i
COc1cc(C(=O)NNC(=O)c2cc(S(=O)(=O)N(C)C)ccc2N2CCCC2)cc(OC)c1OC	?	?	nt	i
Nc1cc(N2CCNCC2)c([N+](=O)[O-])cc1Cl	i	i	i	i
Cc1n(CC(O)COC2CCCCC2)c2ccccc2[n+]1C (configuration not stated)	6.6µM	i	i	i
COc1ccc(OCC(O)Cn2c(=N)n(CCN3CCCCC3)c3ccccc32)cc1 (configuration not stated)	4.7µM	?	i	i
OCCN1CCN(C(=S)Nc2cccc(C(F)(F)F)c2)CC1	i	i	i	i
COc1ccc(NC(=O)COC(=O)c2c3c(nc4ccccc24)CCCC3)cc1	?	?	i	i
SMILES	Pf growth 48h	Pf growth 96h	NS1 function inh	SARS PLpro yeast
CCC(C)Sc1ccc(-c2nc3cnccn3c2NC2CCCCC2)cc1 (configuration not stated)	7.4µM	7.4µM	nt	i
CCN(C[C@H]1N[C@@](Cc2ccccc2)(C(=O)OC)[C@H]2C(=O)N(C)C(=O)[C@@H]12)S(=O)(=O)c1ccc(-c2ccccc2)cc1	nt	nt	nt	i
COc1ccc(C)cc1Nc1n[n+](-c2ccccc2)c(-c2c(OC)ccc3ccccc23)s1	3.7µM	?	nt	i
O=C(/C=C/c1cccc([N+](=O)[O-])c1)Nc1cccc(NC(=O)c2ccco2)c1	i	i	i	i
NC1=NC[C@@H](Cc2ccc(O)cc2)N1CCCCC1CCCCC1	1.85µM	1.17µM	i	i
COc1ccc(NC(=O)C(NC(=O)OC(C)(C)C)C(C)OCc2ccccc2)cc1 (configuration not stated)	i	1.7µM	i	i
COCCNc1c2c(nc3c(-c4ccccc4)c(C)nn13)CCCC2	?	i	i	i
C=CCN1C(=O)CSc2ccc(C(=O)NCc3ccc(F)cc3)cc21	i	i	i	i
COc1cc(N)c(Cc2nccc3cc(OC)c(OC)cc23)cc1OC	?	6.57µM	i	i
Cc1ccc(NC2=NC(c3ccc(C)cc3)n3c(nc(C)cc3=O)N2)cc1 (configuration not stated)	?	11.7µM	i	i
CC1(c2ccc(OC(F)F)cc2)NC(=O)N(CC(=O)N2c3ccccc3NC(=O)C2(C)C)C1=O (configuration not stated)	?	i	nt	i
CC(=O)N1CCOCCOCCN(C(C)=O)CCOCCOCC1	i	i	i	i
CC1(COS(N)(=O)=O)CCCCC1	i	?	i	i
CC(C)(C)c1ccc(C(=O)N2CCN(Cc3ccccc3)CC2)cc1	?	i	i	i
O=C(Nc1ccc(N2CCN(C(=O)c3cccs3)CC2)cc1)c1ccc([N+](=O)[O-])o1	?	9.3µM	i	i
CSc1nc(Sc2ccccc2)c2ccccc2n1	i	i	i	i
COc1ccccc1C(=O)N1CCN(Cc2cccnc2)CC1	i	i	i	i
Cc1ccc(OCC(O)Cn2c(=N)n(CCN3CCCCC3)c3ccccc32)cc1 (configuration not stated)	3.7µM	i[5.75 µM]	i	i
C=CCOC(=O)C1=C(C)OC(N)=C(C(=O)OCC)C12C(=O)N(CC(N)=O)c1ccccc12 (configuration not stated)	i	13.1µM	i	i
CC(C)(C)c1nc(NCCO)c2nnn(Cc3ccccc3)c2n1	i	?	i	i
COc1ccc2cc(C3=CCCCC3)ncc2c1	i	i	nt	i
COc1ccc2c3c(cccc13)C(=O)N(O)C2=O	13µM	i	i	i
COC(=O)N(C)c1ccc(C(O)(C(=O)OC)C(F)(F)F)cc1 (configuration not stated)	i	?	i	i
CCOC(=O)C1(CCCc2ccccc2)CCN(C(=O)C2CCCN(C(N)=O)C2)CC1 (configuration not stated)	?	13.1µM	i	i
CCOc1ccc(CN2CCNC(=O)C2CC(=O)NCCc2cnccn2)cc1 (configuration not stated)	i	i	i	i
SMILES	Pf growth 48h	Pf growth 96h	NS1 function inh	SARS PLpro yeast
CC(=O)C1=C(C)NC(SCC(=O)c2ccc(C)cc2)=C(C#N)C1c1ccco1 (configuration not stated)	9.28µM	6.57µM	i	i
CCOc1ccc(CCNC(=O)CN(C)S(=O)(=O)c2cccs2)cc1OCC	?	?	nt	i
Cc1ccc(Cl)cc1N1CCN(C(=O)C2CCC(=O)N(C3CCCCCC3)C2)CC1 (configuration not stated)	11.7µM	?	i	i
Brc1ccccc1Cn1c(-c2cscn2)nc2ccccc21	nt	10µM	i	?
CCn1cc(/C=C(\NC(=O)c2ccc(OC)cc2)C(=O)N2CCOCC2)c2ccccc21	?	?	i	i
CCn1ccnc1CN1CCCC(C(=O)c2cc(Cl)ccc2OC)C1 (configuration not stated)	i	i	i	i
CC1(C)C2CCC1(CS(=O)(=O)NCc1ccc(S(N)(=O)=O)cc1)C(=O)C2 (configuration not stated)	i	i	i	i
COc1ccccc1N1CCN(C(=O)C(=O)c2cn(CC(=O)N3CCCC3)c3ccccc23)CC1	?	9.28µM	i	i
